Results as given in PubChem BioAssay (NCATS).
Inconclusive results are not listed. Entries that show only a call come without a potency. Values without a mark were called inactive. Calls of active or inactive are those of the source. Calls follow the shape of the dose curve; as a rule, active = well fitted inhibition curve with a large enough effect; inconclusive = small, poorly fitted or top-dose-only effect; inactive = no such curve, though single readings can be large or run the other way.
Potency is read from the fitted curve at half-maximal effect.

Each compound was assayed on Zika virus NS2B-NS3 protease (unlinked complex) (assay: Primary screen GU Rhodamine qHTS for Zika virus inhibitors: Unlinked NS2B-NS3 protease assay (AID 1347159; also: nearly all actives have a fitted effect of over 60% in size)). Details: Recombinant ZIKV NS2B-NS3 protease, Rhodamine110 substrate fluorescence; series mostly up to 107 µM.
Outline: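 Noncovalent NS2B hydrophilic domain/NS3 protease complex (25 nM final) in 10 mM Tris-HCl pH 8.0, 0.01% Tween 20, preincubated 15 min with compounds (up to 114 microM), then 1.5 microM Rhodamine110 substrate. Fluorescence change over 15 min fitted to 4-parameter Hill.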
`CC(=O)OC1CCC2(C)C(CCC3(C)C2CC=C2C4CC(C)(C)CCC4(C)CCC23C)C1(C)C(=O)O` (stereo not drawn) was tested, and the Potency was 7.08 µM (active). `NC1Nc2ccccc2C1(N)CC1NC(=O)C(Cc2ccccc2)NC(=O)C(Cc2ccccc2)NC1=O` (stereo not drawn) was tested, and the Potency was “inactive”. With `C=C(C)[C@@]1(O)C[C@@]2(C)C(=CC1=O)CC[C@@H](O)[C@@H]2C` the Potency was “inactive”. With `C[C@]12CCC[C@](C)(C(=O)O)C1[C@@H](O)[C@@H](O)C13CC(CCC12)C(CO)(O[C@@H]1O[C@H](CO)[C@@H](O)[C@H](O)[C@H]1O)C3` (stereo partly drawn) the Potency was “inactive”. With `CCCCCOC(=O)Nc1nc(=O)n(C2O[C@H](C)[C@@H](O)[C@H]2O)cc1F` (stereo partly drawn) the Potency was “inactive”. `COc1cc(Cc2cnc(N)nc2N)c(C(C)C)cc1OC` was tested, and the Potency was “inactive”. For `COC(=O)C1=C[C@@H](O)[C@@H](O)[C@H](O[C@@H]2O[C@H](CO)[C@@H](O)[C@H](O)[C@H]2OC(=O)/C=C/c2ccccc2)C1`, the Potency was “inactive”. With `C/C=C1\[C@H](O[C@@H]2O[C@H](CO)[C@@H](O)[C@H](O)[C@H]2O)OC=C(C(=O)OCCc2ccc(O)cc2)[C@H]1CC(=O)OCCc1ccc(O)cc1` the Potency was “inactive”. `C=CCc1ccc(O[C@@H]2O[C@H](CO)[C@@H](O)[C@H](O)[C@H]2O)c(O[C@@H]2O[C@H](CO)[C@@H](O)[C@H](O)[C@H]2O)c1` was tested, and the Potency was “inactive”. With `O=C(OC(C(F)(F)F)C(F)(F)F)N1CCN(Cc2cccc(Oc3ccccc3)c2)CC1` the Potency was “inactive”. For `CN(C)CCC[C@]1(c2ccc(F)cc2)OCc2cc(C#N)ccc21`, the Potency was “inactive”. `C[C@@H]1O[C@@H](O[C@H]2[C@H](O[C@H]3[C@H](O[C@H]4CC[C@@]5(C)C(CC[C@]6(C)C5CC=C5[C@@H]7CC(C)(C)C[C@@H](O)[C@]7(C)CC[C@]56C)[C@@]4(C)CO)O[C@H](C(=O)O)[C@@H](O)[C@@H]3O)O[C@H](CO)[C@H](O)[C@@H]2O)[C@H](O)[C@H](O)[C@H]1O` (stereo partly drawn) was tested, and the Potency was “inactive”. `COc1cc(O)cc(O[C@@H]2O[C@H](CO)[C@@H](O[C@@H]3OC[C@](O)(CO)[C@H]3O)[C@H](O)[C@H]2O)c1OC` was tested, and the Potency was “inactive”. `COc1ccccc1CN[C@H]1CCCN[C@H]1c1ccccc1` was tested, and the Potency was “inactive”. `CC[C@H]1OC(=O)[C@H](C)C(=O)[C@H](C)[C@@H](OC2O[C@H](C)C[C@H](N(C)C)[C@H]2O)[C@@H](C)C[C@@H](C)C(=O)/C=C/[C@]1(C)O` (stereo partly drawn) was tested, and the Potency was “inactive”. In the case of `C=C1CCC2[C@@](C)(C(=O)O)CCC[C@@]2(C)[C@@H]1CCc1ccoc1` (stereo partly drawn), the Potency is reported as 10 µM (active). For `COC(=O)C[C@@H]1C(C(=O)O)=CO[C@@H](O[C@@H]2O[C@H](CO)[C@@H](O)[C@H](O)[C@H]2O)/C1=C\COC(=O)/C=C/c1ccc(O)c(OC)c1`, the Potency was “inactive”. For `C=C1[C@H](OC(C)=O)[C@H]2[C@@H](OC(C)=O)C(C)C[C@]2(OC(C)=O)C(=O)[C@H](C)/C=C/C(C)(C)C(=O)[C@H](OC(=O)C(C)C)[C@H]1OC(C)=O` (stereo partly drawn), the Potency was “inactive”. `COc1ccc2[nH]c(S(=O)Cc3ncc(C)c(OC)c3C)nc2c1` (stereo not drawn) was tested, and the Potency was “inactive”. With `Cc1cc(-n2c(=O)[nH]c(=O)n(C)c2=O)ccc1Oc1ccc(SC(F)(F)F)cc1` the Potency was 15.8 µM (active). `CC(C)C1NC(=O)C2CCCN2C1=O` (stereo not drawn) was tested, and the Potency was “inactive”. For `CCCO[C@@H]1O[C@H](CO)[C@@H](O)[C@H](O)[C@H]1O[C@@H]1OC[C@@H](O)[C@H](O)[C@H]1O`, the Potency was “inactive”. `CC(C)c1ccc2c(c1)C(O)CC1C(C)(CO)CCCC21C` (stereo not drawn) was tested, and the Potency was “inactive”. `O=C(O)[C@H](Cc1ccccc1)Oc1ccc(-c2ccccc2)cc1` was tested, and the Potency was 35.5 µM (active). For `CC1CCC2(C)CCC3(C)C(=CCC4C5(C)CCC(O)C(C)(C(=O)O)C5CCC43C)C2C1C` (stereo not drawn), the Potency was 8.91 µM (active). With `Cc1ccc(-c2c(-c3nn(C)c4ncnc(N5CC[C@H](N6CCCCC6)C5)c34)cnn2C)cc1` the Potency was “inactive”. With `OC[C@@]1(O)CO[C@H](OC[C@H]2O[C@@H](OC(CCCCc3ccc(O)cc3)CCc3ccc(O)cc3)[C@H](O)[C@@H](O)[C@@H]2O)[C@@H]1O` (stereo partly drawn) the Potency was “inactive”. Work on `CC(C)=CCC[C@](C)(O[C@@H]1O[C@H](CO[C@@H]2O[C@@H](CO)[C@H](O)[C@H]2O[C@@H]2OC[C@@H](O)[C@H](O)[C@H]2O)[C@@H](O)[C@H](O)[C@H]1O)[C@H]1CC[C@]2(C)[C@@H]1[C@H](O)CC1[C@@]3(C)CC[C@H](O[C@@H]4O[C@H](CO)[C@@H](O)[C@H](O)[C@H]4O[C@@H]4O[C@H](CO)[C@@H](O)[C@H](O)[C@H]4O)C(C)(C)C3CC[C@]12C` (stereo partly drawn) yielded an activity change, negative = inhibition of 0.816% [at 19.1 µM].
